Compound activity as filed in PubChem BioAssay.
Only some compounds are listed: those with a hit (about 2.8% of all), similar ones and a draw of the others.
HTRA1 inhibitor = blocks human HTRA1 serine peptidase; Q92743; recombinant HTRA1, FP-rhodamine activity-based probe, fluorescence polarization; inhibition, % at 5.96 µM; actives 0.5% (n = 340,000); in the data active = inhibition above about 36%
pPAFAH FP inh = inhibitors of human plasma PAF acetylhydrolase (pPAFAH); recombinant pPAFAH, FP-rhodamine probe fluorescence polarization; inhibition, % at 3.39 µM; Q13093; actives 1.5% (n = 330,000);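 active = inhibition above the mean inhibition across the screen plus 3 SD, cut at about 25% in these data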;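 note: inhibitors block binding of the rhodamine activity-based probe so polarization drops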
PAFAH1B2 FP inh = PAFAH1B2 (human) inhibition; actives 1.2% (n = 340,000); AID 492953; inhibition, % at 3.39 µM; recombinant PAFAH1B2, FP-rhodamine activity probe, fluorescence polarization; P68402;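 active = inhibition above the mean of all tested compounds plus 3 SD, cut at about 24% in these data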
Target sequence (P68402 whole entry, looked up): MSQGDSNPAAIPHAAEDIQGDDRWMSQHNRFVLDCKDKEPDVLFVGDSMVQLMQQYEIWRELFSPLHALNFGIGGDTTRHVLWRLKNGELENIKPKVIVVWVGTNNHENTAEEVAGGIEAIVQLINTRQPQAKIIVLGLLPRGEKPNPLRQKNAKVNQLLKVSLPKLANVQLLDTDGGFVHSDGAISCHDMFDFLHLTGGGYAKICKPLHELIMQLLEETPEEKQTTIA
DAGLB inhibitor = diacylglycerol lipase beta (human) inhibition; AID 504411; HEK293T DAGLB membrane lysate, EnzChek fluorogenic substrate; Q8NCG7; inhibition, % at 5.17 µM; actives 0.059% (n = 340,000); in the data active = inhibition above about 34%
PAFAH2 inh = PAFAH2 (human) inhibition; inhibition, % at 3.39 µM; recombinant PAFAH2, FP-rhodamine activity probe, fluorescence polarization; AID 492956; actives 0.99% (n = 340,000);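 active = inhibition above the mean over all tested compounds plus 3 SD, cut at about 30% in these data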;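 note: inhibitors block probe labeling of enzyme so polarization drops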
PAFAH1B3 FP inh = PAFAH1B3 (human) inhibition; inhibition, % at 3.39 µM; actives 0.28% (n = 340,000); recombinant PAFAH1B3, FP-rhodamine probe, fluorescence polarization; Q15102;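 active = inhibition above the screen-wide average of all tested compounds plus 3 SD, cut at about 25% in these data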
Target sequence (Q15102 whole entry, looked up): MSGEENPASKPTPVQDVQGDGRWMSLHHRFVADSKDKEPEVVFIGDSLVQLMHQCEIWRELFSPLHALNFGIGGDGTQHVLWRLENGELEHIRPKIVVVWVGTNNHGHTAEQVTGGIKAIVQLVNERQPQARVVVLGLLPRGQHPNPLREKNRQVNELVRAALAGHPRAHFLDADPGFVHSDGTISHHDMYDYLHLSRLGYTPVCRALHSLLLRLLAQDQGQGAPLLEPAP
PAFAH2 FP conf = confirmation of human PAFAH2 inhibitors. recombinant PAFAH2, FP-rhodamine activity probe, fluorescence polarization. inhibition, % at 3.39 µM. shares compounds with PAFAH2 inh. actives 65% (n = 2,300);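 active = mean inhibition over three repeats above a set limit taken from the earlier primary screen, cut at about 30% in these data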;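 note: inhibitor blocks binding of rhodamine activity probe so polarization falls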
Numbers stand for hits; . = inactive; / = not tested or not shown.

SMILES	HTRA1 inhibitor	pPAFAH FP inh	PAFAH1B2 FP inh	DAGLB inhibitor	PAFAH2 inh	PAFAH1B3 FP inh	PAFAH2 FP conf
CC1CCC(NC(=O)COC(=O)c2cccnc2Cl)CC1 (stereo not given)	.	.	.	.	70	.	42
O=C(COC(=O)/C=C/c1ccc(F)cc1)Nc1ccc(Cl)cn1	.	.	.	.	30	.	.
c1ccc(Cc2nn3c(Cn4nnc5ccccc54)nnc3s2)cc1	.	.	.	.	.	.	/
O=C(COC(=O)c1ccc(O)cc1)Nc1ccc2c(c1)OCO2	.	.	.	.	88.8	.	80.9
CCN(CC)c1ccc(C(=O)OCC(=O)Nc2cc(C)on2)cc1	.	.	.	.	90	.	66
COc1cc(C(=O)OCC(=O)c2c[nH]c3ccccc23)ccc1OCC(=O)N1CCOCC1	.	.	.	.	33.6	.	.
Cc1cccc(C(=O)OCC(=O)NCc2ccc(Cl)cc2)c1	.	/	/	.	/	/	/
CCN(C1CCCCC1)S(=O)(=O)c1ccc(S(=O)(=O)NCc2ccncc2)cc1	.	.	.	.	.	.	/
O=C(CN1CCN(S(=O)(=O)c2ccc(Br)cc2)CC1)N/N=C/c1ccc(Br)s1	.	.	.	.	.	.	/
CCOC(=O)C1(Cc2cccc(OC)c2)CCN(Cc2ccc(C)s2)CC1	.	.	.	.	.	.	/
Cc1ccsc1C(=O)OCC(=O)NC1CCCCC1	.	/	/	.	/	/	/
CCOC(=O)Cn1cncc1-c1ccc([N+](=O)[O-])cc1	.	.	.	.	.	.	/
CCOC(=O)CSc1nnc(-c2cc(OC)c(OC)c(OC)c2)o1	.	.	.	.	.	.	/
Cc1cc(NC(=O)c2cnn3c(C(F)(F)F)cc(-c4ccccc4)nc23)no1	.	.	.	.	29.6	.	.
O=C(COC(=O)c1ccc(O)cc1)Nc1ccccc1-c1ccccc1	.	.	.	.	46.3	.	38.7
CC(C)C(Cl)=NOC(=O)Nc1ccc(S(N)(=O)=O)cc1	.	/	.	.	46.9	.	39.5
COc1ccc(C(=O)NCC(=O)OCC(=O)Nc2cc(OC)ccc2OC)cc1	.	.	.	.	.	.	/
CC(C)NC(=O)COC(=O)c1cccc(NS(=O)(=O)/C=C/c2ccccc2)c1	.	.	.	.	37	.	.
COc1ccc(C(=O)OCC(=O)c2ccccc2)cc1S(=O)(=O)N1CCOCC1	.	.	.	.	52.4	.	40.4
O=C(COC(=O)c1cccs1)Nc1ccccc1C(F)(F)F	.	.	.	.	76.6	.	54.4
CCOc1ccc(CN(C)C(=O)[C@H](Cc2ccccc2)NC(=O)OCc2ccccc2)cc1OC	.	.	.	.	.	.	/
O=C(COC(=O)c1ccc(CO)cc1)Nc1ccc2ccccc2c1	.	.	.	.	80.5	.	71.4
O=C(COC(=O)c1cccnc1Cl)NC1CCCCC1	.	.	.	.	72	.	49
O=C1OC(/C(=C\Nc2cc(Cl)ccc2O)[N+](=O)[O-])c2ccccc21 (stereo not given)	.	.	.	.	49	.	46
COc1ccc(CNC(=O)COC(=O)C(CCSC)NC(=O)c2ccco2)cc1OC (stereo not given)	.	.	.	.	.	.	/
SMILES	HTRA1 inhibitor	pPAFAH FP inh	PAFAH1B2 FP inh	DAGLB inhibitor	PAFAH2 inh	PAFAH1B3 FP inh	PAFAH2 FP conf
COc1cccc(CC(=O)Nc2cc(S(=O)(=O)N3CCOCC3)ccc2OC)c1	.	/	.	.	38.9	.	.
Oc1ccc(/C=N\Nc2cc(N3CCOCC3)nc(N3CCOCC3)n2)c(O)c1	.	.	.	.	.	.	/
Oc1ccccc1/C=N/NC(=S)NC1CC2C=CC1C2 (stereo not given)	.	.	.	.	57	.	.
N#CC1(NC(=O)COC(=O)C23CC4CC(CC(O)(C4)C2)C3)CCCCC1	.	.	.	.	48	.	45
O=C(Nc1ncc(Cc2cccc(C(F)(F)F)c2)s1)C1CCCO1 (stereo not given)	.	.	.	.	.	.	/
COc1ccccc1C/C(N)=N/OC(=O)/C=C/c1ccccc1	.	.	.	.	69	.	72
CCOc1ccc(/C=C/C(=O)OCC(=O)Nc2cccc(S(=O)(=O)N3CCCC3)c2)cc1	.	.	.	.	.	.	/
Cc1ccc(S(=O)(=O)N2CCOCC2)cc1C(=O)OCc1nnc(-c2ccccc2)o1	.	.	.	.	.	.	/
N#C/C(=C\c1cccnc1)c1nc2c(s1)CCCC2	.	.	.	.	.	.	/
COCCNC(=O)CN1CCN(S(=O)(=O)c2ccc3c(c2)CCCC3)CC1	.	.	.	.	.	.	/
O=S1(=O)CCOC[C@H](Cc2ccccc2)N1Cc1cccc(Cl)c1	.	.	.	.	.	.	/
O=[N+]([O-])c1ccc(S(=O)(=O)NN=CCCc2ccccc2)cc1	.	/	.	.	.	.	/
Cc1ccc(-c2nnc(COC(=O)c3cccs3)o2)cc1	.	.	.	.	54	.	38
CCCCOC(=O)c1ccc(O)cc1	.	.	.	.	.	.	/
O=C(OCc1nnc(-c2ccccc2)o1)C1=COCCO1	.	.	.	.	44	.	31
COC(=O)c1cccc(NS(=O)(=O)c2ccc(OC)c(C(=O)N3CCOCC3)c2)c1C	.	.	.	.	.	.	/
O=C(OCc1nnc(-c2ccccc2)o1)c1ccc(Cl)cc1	.	.	.	.	43	.	37
O=C(COC(=O)c1ccc(Cl)nc1)Nc1ccc2c(c1)CCC2	.	.	.	.	41.7	.	31.7
O=C(c1cnn2c(C(F)(F)F)cc(-c3ccccc3)nc12)N1CCCc2ccccc21	.	.	.	.	38.6	.	39.0
CCN(CC)C(=O)c1ccc2c(=O)n(Cc3cccc(Br)c3)c(=S)[nH]c2c1	/	.	/	/	/	/	/
O=C(COC(=O)/C=C/c1cccs1)Nc1ccc(F)cc1	.	.	.	.	82	.	82
O=C(NCCc1ccccc1Cl)c1cc(COc2ccc(F)cc2F)on1	.	.	.	.	.	.	/
C/C=C/C(=O)OCC(=O)Nc1cccc(Br)c1	.	.	.	.	81.9	.	73.0
CCCCCCOC(=O)c1ccc(OC(=O)c2cccnc2)cc1	.	.	.	.	41.0	.	32.4
COc1ccccc1C(=O)NC1CCN(C(=S)NCCc2ccccc2)CC1	.	.	.	.	.	.	/
Cc1ccc(NC(=O)CN(C)C(=O)c2ccc(Cl)nc2)cc1	.	.	.	.	.	.	/
